BoNT-A LC inh2 = inhibitors of Botulinum neurotoxin A light chain protease. inhibition, % at 10 µM. multiplex microsphere protease substrate cleavage, flow cytometry. hit rate 0.17% among 360,000; note: plate controls were buffer without enzyme for full effect and enzyme alone for no effect
MazEF act = activators of E. coli MazEF toxin-antitoxin RNase; P0AE70; FAM/BHQ RNA-DNA oligo cleavage fluorescence, 5 h; activation, % at 20 µM; hit rate 0.32% among 350,000; AID 504720; in the data active = activation above about 50%
Target sequence (P0AE70 whole entry, looked up): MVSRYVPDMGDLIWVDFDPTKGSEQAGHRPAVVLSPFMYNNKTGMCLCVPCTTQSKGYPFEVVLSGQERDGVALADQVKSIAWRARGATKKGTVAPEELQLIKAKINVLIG
BH1578 lux ind = quorum light induction in luxS cqsA deficient V. cholerae. V. cholerae BH1578 lux reporter, luminescence, 6 h. activation, % at 18.7 µM. hit rate 0.16% among 350,000; in the data active = activation mostly above about 9.7%, no sharp cut-off; inconclusive = no clear call, values can overlap the other calls; inactive = mostly below about 3.7%
Autofluor counter = compound fluorescence in toxin protease inhibitor counterscreen; compound autofluorescence counterscreen, microsphere flow cytometry; stronger effect = higher value; hit rate 3.1% among 360,000; fluorescence intensity (concentration not given with the values); in the data active = fluorescence intensity above about 16000; inconclusive = no clear call, values can overlap the other calls
BoNT-F LC inh = blocks Botulinum neurotoxin F light chain protease; hit rate 0.22% among 360,000; Multiplex microsphere protease cleavage assay, flow cytometry; inhibition, % at 10 µM; AID 588497; in the data active = inhibition above about 35%, passing the limit was not always enough; inconclusive = no clear call, values can overlap the other calls; note: plate controls were buffer without enzyme for full effect and enzyme alone for no effect
Anthrax LF inh2 = inhibitors of Bacillus anthracis lethal factor protease; multiplex microsphere protease cleavage assay, LF; P15917; inhibition, % at 10 µM; hit rate 0.12% among 360,000; note: plate controls were buffer without enzyme for full effect and enzyme alone for no effect
* = called active by the depositor; i = inactive; ? = inconclusive; nt = no result shown. Shown are actives, neighbours in structure and some others; about 3.9% of the full set was active somewhere. Cut-off read from the data, not from the text of the source, unless noted: active = inhibition above about 30%; inconclusive = no clear call, values can overlap the other calls; inactive = below that.

SMILES | BoNT-A LC inh2 | MazEF act | BH1578 lux ind | Autofluor counter | BoNT-F LC inh | Anthrax LF inh2
CCCCN1CC(=O)N2[C@H]3c4cc(Br)ccc4OC[C@@H]3[C@H](C(=O)OCC)[C@]2(C)C1=O | 0 | 8 | i | 3899 | 2 | -3
CCOC(=O)Cn1nnc(-c2ccccc2)n1 | 1 | -6 | 0 | 3803 | ? | 1
O=C(CN1c2cccc3cccc(c23)S1(=O)=O)N1CCOCC1 | -1 | 10 | 0 | 16664* | -2 | 3
CCOC(=O)C1CCN(C(=O)CN(c2ccc3c(c2)OCCO3)S(C)(=O)=O)CC1 | -1 | -1 | 0 | 22882* | 0 | -10
COc1cc(Cl)ccc1OCc1cc(C(=O)NC(C)Cc2cccnc2)no1 (stereo not given) | nt | 3 | i | nt | nt | nt
CN1CCN(S(=O)(=O)c2ccc(Cl)c(C(F)(F)F)c2)CC1 | 0 | 9 | i | 3630 | 4 | 4
COc1ccc(C2=Cc3ccc(OC(C)=O)cc3OC2)cc1 | 0 | -2 | i | 3759 | -5 | -6
Cc1cc(/C=C2/SC(=S)N(c3cccc(C(F)(F)F)c3)C2=O)c(C)n1-c1cccnc1 | 53* | -9 | i | 11089 | 84* | 46*
CCC(=NCc1cc(OC)cc(OC)c1)c1c(O)n(C)c(=O)n(C)c1=O | ? | 4 | i | 24024* | -2 | -5
CCOC(=O)[C@]12CCC=C1N(Cc1ccccc1)C(=O)[C@H](CC(=O)N1CCOCC1)C2 | 0 | nt | nt | 5621 | 6 | 7
CC(C)=NOc1nc(N2CCOCC2)nc(N2CCOCC2)n1 | 0 | 5 | i | 6108 | -8 | -3
COc1ccc(NS(=O)(=O)Cc2ccccc2)cc1OC | 2 | -3 | 0 | 21419* | -2 | 0
Cc1cccn2c(=O)c3cc(C(=O)NCc4ccco4)c(=N)n(CCc4ccccc4)c3nc12 | 1 | 54* | i | 4935 | -9 | -9
CCOc1ncccc1C(=O)OCC(=O)Nc1cc(S(=O)(=O)N2CCOCC2)ccc1C | 0 | 0 | 0 | 2006 | -1 | -2
Cc1cc(C)c(OCCN2C(=O)NC(C)(C)C2=O)c(Cl)c1 | 0 | -2 | i | 22616* | 0 | -2
Cc1ccccc1C(=O)NC1CCN(CC(=O)Nc2ccccc2Cl)CC1 | 4 | 4 | 2 | 3584 | 9 | 1
C=CCn1c(=O)c2c(nc3n2CCN3c2cccc(Cl)c2C)n(C)c1=O | 0 | 0 | 5 | 16780* | -2 | -3
COc1cc(C(=O)NCCC(=O)NCCCN2CCCCC2)cc(OC)c1OC | -7 | 5 | -1 | 25617* | -6 | -6
COCCNC(=O)Cn1nc(-c2ccccc2OC)ccc1=O | 2 | 0 | -1 | 22415* | 0 | -3
O=C(NCc1ccco1)c1ccc2c(=O)n(Cc3ccco3)c(SCC(=O)N3CCCC3)nc2c1 | -1 | -14 | 0 | 21141* | 0 | -1
CC(=O)/C(=N/Nc1ccccc1)N1CCOCC1 | 2 | -6 | 0 | 22407* | 3 | -2
O=C(c1ccc(Cl)cc1)c1oc2ccccc2c1CS(=O)c1ccccc1 (stereo not given) | -2 | -8 | -4 | 20280* | -8 | -2
COc1ccc(CN(C(=O)CN2C(=O)COc3ccccc32)C2CCCC2)c(OC)c1 | 2 | -5 | 2 | 21877* | 3 | 2
Cc1nc2c(OCc3ccc(C#N)cc3)cccn2c1N(C)C(=O)CCC1CCCC1 | 0 | nt | i | 4042 | -5 | 7
COc1ccccc1C(=O)OCCCN=C1NS(=O)(=O)c2ccccc21 | 1 | 6 | 2 | 4732 | -1 | -3
SMILES | BoNT-A LC inh2 | MazEF act | BH1578 lux ind | Autofluor counter | BoNT-F LC inh | Anthrax LF inh2
O=C(NC1CCCCC1)N1CCCCCCC1 | -1 | -3 | i | 2450 | -2 | -10
CCc1c(C)c2cc(Cl)c(O)c(CN(C)C)c2oc1=O | ? | 2 | 0 | 17210* | -7 | 1
COc1ccc(C(=O)NCCNC(C)=O)cc1S(=O)(=O)NCc1ccc(Cl)cc1 | -1 | 4 | i | 19992* | -6 | -2
COc1ccc(-n2cc(-c3ccccc3)c3c(N4CCN(CCO)CC4)ncnc32)cc1 | 7 | -10 | 0 | 20444* | 8 | -2
COc1cccc(N2C(=O)C(c3ccccc3)=C(c3nc4ccccc4s3)C2NC(C)=O)c1 (stereo not given) | ? | -9 | -4 | 21453* | 3 | 0
COc1ccc2nc(N3CCCC3)c(C#N)cc2c1 | 6 | 70* | 5 | 3689 | -5 | 0
N#C/C(=C\c1cn(Cc2ccc(C#N)cc2)c2ccccc12)C(=O)NCc1cccs1 | -1 | 55* | 0 | 2432 | -2 | -3
CCCCCCC(=O)Nc1ccc(C(=O)N2CCCC2)cc1 | 0 | -3 | i | 11443 | -4 | -6
O=C(/C=C/c1ccccc1[N+](=O)[O-])OCC(=O)N1CCN(c2ccccc2)CC1 | 0 | 7 | 5 | 3496 | -1 | 3
COc1ccc(C(=O)CCC(=O)O)c(C)c1 | 1 | 0 | 0 | 22646* | 1 | -4
Cc1ccccc1NC(=O)c1cccc(N2C(=O)C3C4CCC(C4)C3C2=O)c1 (stereo not given) | ? | -12 | i | 23697* | -5 | -1
COCC(C)NS(=O)(=O)c1ccccc1 (stereo not given) | 0 | 3 | -1 | 4637 | 1 | -4
O=CNCCc1nc2ccccc2n1CCc1ccccc1 | 1 | 9 | -1 | 3363 | ? | 9
CC(C)(C)c1ccc(OCC(=O)NC2CCS(=O)(=O)C2)cc1 (stereo not given) | ? | 2 | -1 | 19473* | 5 | 2
CCn1c(SCC(=O)Nc2cc(C)on2)nnc1-c1ccc(S(=O)(=O)N2CCN(C)CC2)cc1 | 0 | 3 | 5 | 24027* | 1 | 0
CN1/C(=C\C(=O)c2cccs2)Sc2ccccc21 | 7 | -1 | 0 | 3120 | 7 | 6
Cn1c(SCC(=O)N2CCOCC2)nnc1-c1ccco1 | -1 | -2 | 0 | 6030 | -6 | -1
COc1ccccc1NS(=O)(=O)c1ccc(C)c(C(=O)NCC(c2cccs2)N2CCOCC2)c1 (stereo not given) | nt | -18 | i | nt | nt | nt
Cc1nn(C)cc1CNC(=O)c1cccc(Br)c1 | 1 | 12 | 0 | 3431 | 12 | 0
CC(=O)N(C)c1ccc(NS(=O)(=O)Cc2ccccc2)cc1 | ? | -12 | -1 | 22151* | 1 | 0
CC(C)CC(=O)Nc1cccc(-c2nc3ccccc3o2)c1 | 0 | 3 | i | 23031* | -2 | 1
Cc1ccc(-c2c(C(=O)O)c3ccccc3[nH]c2=O)cc1 | -1 | 14 | i | 4413 | -14 | 4
CN1CCN2c3ccccc3CC3(C(=O)N(C)C(=O)N(C)C3=O)C2C1 (stereo not given) | ? | 3 | i | 3652 | ? | -8

Assay outcomes: PubChem, several laboratories
